# Most compounds without a hit are left out; they make up all but 6% or so of the library.
# Tau fluor cs: counter-screen for tau fibril formation inhibitors | tau K18 P301L Alexa594 fluorescence, heparin fibrillization | Potency, µM (doses to about 57.7 µM) | hit rate 0.93% among 280,000; note: nearly all actives have a fitted effect of over 55% in size
#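 Human K18 P301L tau (15 uM unlabeled plus 0.24 uM Alexa 594-labeled, final) in 100 mM sodium acetate pH 7 was mixed with compound and 20 uM heparin and incubated 6 hr at 37 C.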
# Tau fibril FP: blocks human tau fibril formation measured by polarization | Potency, µM (doses to about 57.7 µM), most hits filed as inhibitors | hit rate 0.39% among 280,000 | K18 P301L tau heparin fibrillization, Alexa594 FP, 6 h; note: nearly all actives have a fitted effect of over 55% in size
#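 Steps: dispense K18 P301L tau (15 uM plus 0.24 uM Alexa 594 tracer, final) in pH 7 sodium acetate; add compound; add heparin (20 uM final); incubate 6 hr, 37 C; add ThT (30 uM final); after 1 hr ambient, read FP.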
# Tau fibril ThT: inhibitors of human tau fibril formation, thioflavin T binding | P10636 | recombinant tau K18 P301L (four-repeat tau fragment), heparin-induced fibrillization, ThT fluorescence | Potency, µM (top dose mostly 57.4 µM), hits mostly inhibitors | hit rate 2.1% among 270,000 | AID 1460; note: nearly all actives have a fitted effect of over 55% in size
#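 In this qHTS, human K18 P301L tau is incubated with compound and heparin for 6 hr at 37 C, and Thioflavin T fluorescence then reports fibril load.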
# VDR inh: blocks the human vitamin D receptor; VDR-SRC2-3 peptide fluorescence polarization, 2 h; hit rate 0.93% among 400,000; AID 504847; Potency, µM, most hits filed as inhibitors
#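 Measured by FP: displacement of SRC2-3 coactivator peptide from VDR by library compounds, following a two-hour ambient incubation.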
# Sfp PPTase inh: inhibitors of Bacillus subtilis Sfp phosphopantetheinyl transferase | Q9F4F7 | AID 1490 | Biochemical Sfp PPTase activity, qHTS | Potency, µM, usual class: inhibitors | hit rate 3.5% among 310,000;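 note: the enzyme is Sfp with the accession as filed and its product quenches rhodamine fluorescence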
#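 Sfp 15 nM + cpd, 15 min RT; start w/ rhodamine-CoA 5 uM, BHQ-2-YbbR 12.5 uM (final); 50 mM Hepes pH 7.6, 10 mM MgCl2, 0.01% NP-40, 0.01% BSA; read 525/598 nm at 0 and 30 min.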
# PLK1 PBD block: blocks phosphopeptide binding to human PLK1 polo-box domain; Potency, µM, most hits filed as inhibitors; hit rate 2.8% among 360,000; AID 720504; Plk1 PBD binding of FITC phosphopeptide, fluorescence polarization; P53350; note: series mostly up to about 57 µM; nearly all actives have a fitted effect of over 65% in size
# Target sequence (P53350 whole entry, looked up, the tested form may be a part): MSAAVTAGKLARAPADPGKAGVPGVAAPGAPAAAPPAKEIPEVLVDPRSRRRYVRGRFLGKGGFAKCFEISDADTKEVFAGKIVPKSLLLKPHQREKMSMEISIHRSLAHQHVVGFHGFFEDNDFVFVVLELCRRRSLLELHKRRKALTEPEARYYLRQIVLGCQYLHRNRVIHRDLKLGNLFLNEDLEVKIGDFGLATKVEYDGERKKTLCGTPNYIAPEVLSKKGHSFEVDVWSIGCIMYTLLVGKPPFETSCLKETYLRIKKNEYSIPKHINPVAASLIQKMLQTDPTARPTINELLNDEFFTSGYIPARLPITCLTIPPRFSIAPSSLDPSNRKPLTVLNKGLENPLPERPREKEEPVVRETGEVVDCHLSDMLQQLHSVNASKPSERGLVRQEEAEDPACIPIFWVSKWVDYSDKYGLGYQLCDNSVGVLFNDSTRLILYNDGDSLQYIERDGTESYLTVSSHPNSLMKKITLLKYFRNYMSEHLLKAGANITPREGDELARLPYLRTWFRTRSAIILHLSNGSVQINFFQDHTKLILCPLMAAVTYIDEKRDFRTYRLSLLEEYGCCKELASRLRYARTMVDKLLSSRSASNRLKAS
# Numbers stand for hits; – = inactive; ? = inconclusive; · = not tested or not shown; ! = not confirmed by another sample; [ ] = dose if it differs, or a comment. Calls come from the whole dose curve; as a rule, active = well fitted curve in the direction sought with a large enough effect; inconclusive = small, poorly fitted or top-dose-only effect, or another doubt; inactive = no such curve, though single readings can be large; an effect the other way counts as inactive or inconclusive.
SMILES,Tau fluor cs,Tau fibril FP,Tau fibril ThT,VDR inh,Sfp PPTase inh,PLK1 PBD block
COc1ccc(NS(=O)(=O)c2ccc(Br)cc2)cn1,·,·,·,–,–,–
C/C(=N\NC(=O)c1cccc(S(=O)(=O)N2CCCC2)c1)c1cccs1,–,–,–,–,–,27µM
CC(/C=C/c1ccc(N(C)C)cc1)=N/N=C1/NC(=O)CC(C(=O)Nc2ccc(Cl)cc2)S1 (stereo not drawn),8.9µM[quencher],–,7.9µM,–,–,–
C=CCn1nc(C(=O)N2CCOCC2)cc1-c1sc(NC(=O)c2ccccc2)nc1C,·,·,·,·,·,–
Cc1ccsc1CCN1C(=O)N(c2ccccc2)C(=O)C1CC(=O)Nc1ccc(F)cc1 (stereo not drawn),?,?,–,–,·,·
CCC(C)NC(=O)C1CCC(CNS(=O)(=O)c2ccc3c(c2)CC(C)N3C(C)=O)CC1 (stereo not drawn),·,·,·,?,–,24µM
N#Cc1ncc(-c2ccc3c(c2)OCCOCCOCCOCCO3)nc1C#N,–,?,20µM,–,–,–
CCCCC1=CC2=C(c3ccco3)C(=O)C(C)(OC(=O)c3ccc(Cl)nc3)C(=O)C2=CO1 (stereo not drawn),–,–,–,?,–,·
COc1ccc(NC(=O)COc2ccc(C(=O)OCC(=O)N(C(C)C)C(C)C)cc2OC)cc1,–,–,–,–,–,24µM
CC(=O)N1c2ccc(S(=O)(=O)NCC3CCC(C(=O)Nc4ncccc4C)CC3)cc2CC1C (stereo not drawn),·,·,·,?,–,21µM
CN1\C(=C/C=C/C=C/C=[N+](C)C)C(C)(C)c2ccccc21,1.58µM[fluorescent],?,3.55µM,?,56.2µM,–
Cc1oc2ncn(CC(C)C)c(=O)c2c1C(=O)NCCCN1CCC(C)CC1,–,–,–,–,·,·
COC(=O)CC1Oc2cc3oc4c5ccccc5oc(=O)c4c3cc2O1 (stereo not drawn),–,–,?,·,–,·
COc1cccc(C2NC(=O)c3sc(=S)n(-c4ccccc4)c3N2)c1 (stereo not drawn),–,–,–,?,–,–
CCOc1ccc2nc(NC(=O)Cc3cccs3)sc2c1,?,–,–,–,–,30µM
COc1ccccc1OCCCOc1cccc(/C=C2\SC(=O)NC2=O)c1,·,·,·,?,?,21.2µM
O=C(CCl)Nc1cccc2ncccc12,–,–,–,–,–,–
CCCC(=O)Nc1nnc(S(=O)(=O)N(C)c2ccccc2)s1,?,–,2.5µM,–,·,·
CCc1ccccc1NC(=O)N1CCN(Cc2nc3ccc(C)cc3o2)CC1,–,–,–,–,·,·
COc1cc([N+](=O)[O-])cc(/C=N/NC(=O)C(C)Nc2cccc(C)c2)c1O (stereo not drawn),–,–,11.2µM,–,–,–
CC(C)OCc1cc(CN2CCN(c3cccc(C(F)(F)F)c3)CC2)c(O)c2ncccc12,–,–,–,–,·,·
[O-]/[N+](=C/c1ccc(F)cc1)c1ccccc1,–,–,?,?,?,–

# Compound activity from PubChem.
